We go through five compounds from the supplement of paper PMC6288085.

± gives the uncertainty stated by the source.

The experiment relates to Caenorhabditis elegans N2. Put plainly: food intake (mean delta OD600 / animal over 72 h) with 50 uM loxapine co-treatment (OD600 units per animal); higher = more food eaten (less suppression of loxapine-induced hyperphagia). The conditions noted are these: first compound 33 µM, loxapine concentration 50 µM. Here is the method:
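C. elegans N2 adults (FUDR-sterilised, day 1) in 96-well plates fed gamma-irradiated bacteria. Each library drug (MedChemExpress FDA-approved library) at 33 uM was combined with loxapine at 50 uM. Food intake was measured as bacterial clearance: the change in OD600 from day 1 to 72 h, normalised per animal (mean over 14-21 wells of about 10-12 worms). Drugs flagged for bacterial lysis or sickness were excluded by the authors.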
Turning to `CCOCC(O)COc1ccc(NC(=O)CC[S+](C)C)cc1` (stereo not given) [Suplatast (tosilate)] + CN1CCN(C2=Nc3ccccc3Oc3ccc(Cl)cc32)CC1 [loxapine], the food intake amounted to 0.0232 ± 0.0036.
Then `CN(C)c1cc(NC(=O)CNC(C)(C)C)c(O)c2c1C[C@H]1C[C@H]3[C@H](N(C)C)C(O)=C(C(N)=O)C(=O)[C@@]3(O)C(O)=C1C2=O` [tigecycline] + CN1CCN(C2=Nc3ccccc3Oc3ccc(Cl)cc32)CC1 [loxapine], with 0.0234 ± 0.0019.
With `CCOC(=O)/C=C(C)/C=C/C=C(C)/C=C/c1c(C)cc(OC)c(C)c1C` [etretinate] + CN1CCN(C2=Nc3ccccc3Oc3ccc(Cl)cc32)CC1 [loxapine], the food intake was 0.0213 ± 0.0039.
The figure for `CCOC(N)=O` [urethane] + CN1CCN(C2=Nc3ccccc3Oc3ccc(Cl)cc32)CC1 [loxapine] is 0.0215 ± 0.0029; for `Cc1cn([C@@H]2C[C@@H](O)[C@H](CO)O2)c(=O)[nH]c1=O` [telbivudine] + CN1CCN(C2=Nc3ccccc3Oc3ccc(Cl)cc32)CC1 [loxapine] it is 0.0219 ± 0.0023.
